The source of these data is PubChem BioAssay (NCI).

Test systems include SR leukemia; RPMI-8226 leukemia; OVCAR-8 ovarian; OVCAR-5 ovarian; SK-OV-3 ovarian; IGROV1 ovarian; OVCAR-3 ovarian; HS 578T breast; NCI/ADR-RES ovarian.
What all share (experiment): NCI-60 one-dose screen, 48 h (100 = growth as untreated, 0 = no growth, -100 = all killed)
Holding throughout (conditions): 10 µM unless noted

The panel holds about 83,000 compounds, 20% with a hit somewhere; the sample as a whole holds those more often.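 The test compound was applied at a single concentration to cells in 96-well plates for 48 hours, and percent growth was recorded.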 A number with no mark means an inactive call. The source made the active and inactive calls. Rule for the calls: active = growth percent below 10; inactive = the rest.

For the compound `Cc1c(Cl)cccc1NC(=S)NC(=O)c1ccccc1`, the growth is 88.4% in the assay on SR leukemia; 73.6% in the assay with RPMI-8226 leukemia; 92.2% with OVCAR-8 ovarian; 109% in the assay with OVCAR-5 ovarian; 95.2% with SK-OV-3 ovarian; 118% with IGROV1 ovarian. Further, the growth is 103% with OVCAR-3 ovarian, 109% in the assay with HS 578T breast and 104% with NCI/ADR-RES ovarian.

As to `Cc1cc(Cc2ccccc2)c(O)c(Cc2ccccc2)c1`, the growth with SR leukemia was 91.3%; in the assay with RPMI-8226 leukemia, 103%; in the assay on OVCAR-8 ovarian it was 91.1%; with OVCAR-5 ovarian it was 88.2%; in the assay with SK-OV-3 ovarian it was 102%; with IGROV1 ovarian, 90.2%. The growth was 101% in the assay on OVCAR-3 ovarian, 106% with HS 578T breast and 82.6% in the assay on NCI/ADR-RES ovarian.

Take `CC(C)(C)NCCC(O)c1cc(C(F)(F)F)nc2c(C(F)(F)F)cccc12` (configuration not stated): the growth in the assay on SR leukemia is 121%; with RPMI-8226 leukemia, 95.7%; in the assay on OVCAR-8 ovarian, 83.6%; in the assay with OVCAR-5 ovarian it was 77.8%; in the assay with SK-OV-3 ovarian, 89.3%; in the assay on IGROV1 ovarian, 71.7%. In addition, the growth in the assay with OVCAR-3 ovarian is 75.9%; with HS 578T breast it was 65.5%; in the assay with NCI/ADR-RES ovarian, 84.6%.

Turning to `O=C1C=Cc2ccccc2/C1=C/c1[nH]c(=O)[nH]c1O`, the growth with SR leukemia is 33%; in the assay with RPMI-8226 leukemia, 87.3%; with OVCAR-8 ovarian, 45.4%; in the assay on OVCAR-5 ovarian, 86.7%; with SK-OV-3 ovarian, 32.8%; in the assay on IGROV1 ovarian, 33.2%. Besides, the growth with OVCAR-3 ovarian was -32.3% (active); in the assay on HS 578T breast it was -6.84% (active); in the assay with NCI/ADR-RES ovarian it was 67.8%.

Take `CCN(C(=O)Nc1ccccc1Cl)c1ccccc1`: the growth was 81.4% in the assay with SR leukemia; 107% with RPMI-8226 leukemia; 101% in the assay on OVCAR-8 ovarian; 97.1% with OVCAR-5 ovarian; 113% in the assay with SK-OV-3 ovarian; 103% in the assay with IGROV1 ovarian. Moreover, the growth in the assay on OVCAR-3 ovarian was 116%; with HS 578T breast it was 102%; with NCI/ADR-RES ovarian, 107%.

On to `Nc1cc(F)ccc1[N+](=O)[O-]`, for which the growth is 114% in the assay with SR leukemia; 106% with RPMI-8226 leukemia; 118% in the assay with OVCAR-8 ovarian; 97.4% in the assay on OVCAR-5 ovarian; 114% with SK-OV-3 ovarian; 98.4% with IGROV1 ovarian. For the same compound, the values for the growth in the assay on OVCAR-3 ovarian, in the assay with HS 578T breast and in the assay with NCI/ADR-RES ovarian were 115%, 98.7% and 107%, respectively.

For `Cc1[nH]c(=S)[nH]c(=O)c1C`, the growth in the assay with SR leukemia is 97.9%; with RPMI-8226 leukemia, 115%; with OVCAR-8 ovarian it was 89.8%; in the assay with OVCAR-5 ovarian, 101%; in the assay on SK-OV-3 ovarian, 106%; in the assay with IGROV1 ovarian, 104%. Besides, the growth in the assay on OVCAR-3 ovarian was 118%; with HS 578T breast it was 123%; in the assay with NCI/ADR-RES ovarian it was 105%.

For the compound `CCOC(OCC)C(=O)c1ccccc1`, the growth in the assay on SR leukemia is 132%; in the assay with RPMI-8226 leukemia it was 99.8%; with OVCAR-8 ovarian, 89.8%; with OVCAR-5 ovarian it was 94.1%; with SK-OV-3 ovarian, 105%; in the assay with IGROV1 ovarian, 105%. In addition, the values for the growth in the assay with OVCAR-3 ovarian, with HS 578T breast and in the assay on NCI/ADR-RES ovarian were 99.9%, 94.3% and 108%, respectively.

In the case of `Cc1cc2nc(C)c(C)nc2cc1C`, the growth was 96.8% in the assay on SR leukemia; 89.5% with RPMI-8226 leukemia; 94.2% in the assay on OVCAR-8 ovarian; 95.3% with OVCAR-5 ovarian; 99.5% with SK-OV-3 ovarian; 97% in the assay on IGROV1 ovarian. Also, the growth is 105% with OVCAR-3 ovarian, 108% in the assay on HS 578T breast and 101% in the assay on NCI/ADR-RES ovarian.

On to `CC(C)c1ccccc1NC(=O)N1CCC(C(C)C)CC1`, for which the growth in the assay with SR leukemia is 92.4%; in the assay on RPMI-8226 leukemia it was 105%; in the assay on OVCAR-8 ovarian, 105%; in the assay with OVCAR-5 ovarian, 117%; with SK-OV-3 ovarian, 105%; in the assay with IGROV1 ovarian it was 106%. Also, the growth in the assay on OVCAR-3 ovarian was 113%; with HS 578T breast, 102%; in the assay with NCI/ADR-RES ovarian, 111%.

Regarding `Cc1ccc(OC(=O)c2ccccc2)cc1`, the growth in the assay on SR leukemia was 102%; with RPMI-8226 leukemia, 113%; in the assay with OVCAR-8 ovarian, 101%; in the assay with OVCAR-5 ovarian, 100%; in the assay on SK-OV-3 ovarian, 107%; with IGROV1 ovarian, 132%. For the same compound, the growth in the assay with OVCAR-3 ovarian is 115%; in the assay with HS 578T breast, 141%; in the assay on NCI/ADR-RES ovarian it was 113%.

Turning to `O=c1[nH]c(=O)c2cc(Cl)cc(Cl)c2[nH]1`, the growth with SR leukemia was 94.3%; with RPMI-8226 leukemia it was 104%; with OVCAR-8 ovarian, 101%; with OVCAR-5 ovarian, 116%; with SK-OV-3 ovarian, 118%; in the assay on IGROV1 ovarian, 90.6%. Besides, the growth with NCI/ADR-RES ovarian was 131%.

For the compound `Cc1c(Cl)cccc1N=C=S`, the growth is 108% with SR leukemia; 86.3% in the assay with RPMI-8226 leukemia; 95.6% in the assay with OVCAR-8 ovarian; 93.1% in the assay on OVCAR-5 ovarian; 104% in the assay on SK-OV-3 ovarian; 108% in the assay on IGROV1 ovarian. For the same compound, the growth with OVCAR-3 ovarian was 102%; in the assay with HS 578T breast, 109%; in the assay on NCI/ADR-RES ovarian, 89.3%.

With `Nc1cc(N)ncn1`, the growth is 93.9% with SR leukemia; 105% in the assay on RPMI-8226 leukemia; 116% in the assay on OVCAR-8 ovarian; 96.5% with OVCAR-5 ovarian; 125% in the assay with SK-OV-3 ovarian; 101% in the assay with IGROV1 ovarian. Besides, the growth in the assay with OVCAR-3 ovarian is 112%; in the assay on HS 578T breast, 96.2%; in the assay on NCI/ADR-RES ovarian it was 97.6%.

As for `Cc1ccc(S(=O)(=O)CCCl)cc1`, the growth in the assay on SR leukemia was 90%; in the assay with RPMI-8226 leukemia it was 101%; with OVCAR-8 ovarian it was 101%; with OVCAR-5 ovarian, 101%; in the assay on SK-OV-3 ovarian, 124%; in the assay on IGROV1 ovarian, 123%. The growth in the assay with OVCAR-3 ovarian was 131%; with HS 578T breast, 102%; in the assay with NCI/ADR-RES ovarian, 105%.

For the compound `CC1CC2C3CCC4=CC(=O)CCC4(C)C3CCC2(C)C1(O)C(=O)CO` (configuration not stated), the growth is 107% with SR leukemia; 77.1% with RPMI-8226 leukemia; 105% with OVCAR-8 ovarian; 104% in the assay with OVCAR-5 ovarian; 102% in the assay on SK-OV-3 ovarian; 117% in the assay on IGROV1 ovarian. Besides, the values for the growth with OVCAR-3 ovarian, in the assay on HS 578T breast and in the assay on NCI/ADR-RES ovarian were 132%, 123% and 114%, respectively.
